Test results as given in PubChem BioAssay (Tox21).
Unmarked numbers belong to inactive results. Calls of active or inactive are those of the source. Calls come from the whole dose curve; as a rule, active = well fitted activation curve with a large enough effect in the repeat runs; inconclusive = weak or mixed curves; inactive = flat fitted curve, though single readings scatter.

test: A CellTox Green Cytotoxicity Assay to monitor cytotoxicity in HepG2 cells - 0 hour (AID 1224882); conditions: CellTox Green fluorescence; series mostly up to 76.8 µM; note: nearly all actives have a fitted effect of over 35% in size
Description: National Center for Advancing Translational Sciences [NCATS]
NIH Chemical Genomics Center [NCGC]
U.S. Environmental Protection Agency [EPA]
National Institutes of Environmental Health Sciences [NIEHS]
National Toxicology Program [NTP]
Cell-based models are critical for drug discovery. Determining the natural cytotoxic effects resulting from test compounds is an essential research activity. A CellTox Green Cytotoxicity Assay to monitor cytotoxicity in real time of continues cell culture during 40 hours of the compound treatment was used to screen Tox21 10K library compounds in HepG2 cells. CellTox Green Cytotoxicity Assay is a nonlytic, homogeneous, biofluorescent method to measure cytotoxicity in cell culture after experimental manipulation. The assay system uses a proprietary asymmetric cyanine dye that is excluded from viable cells but preferentially stains the dead cell's DNA. […] Viable cells produce no appreciable increases in fluorescence. Therefore, the fluorescence signal produced by the binding interaction with dead cell DNA is proportional to cytotoxicity.
The mixture of HepG2 cell suspension and reagents were dispensed at 600cells/6 ul/well in 1536-well tissue culture treated black solid bottom plates using a Multidrop dispenser. After the assay plates were incubated at a 37 C/5% CO2 incubator for 5 hours, 23 nL of compounds dissolved in DMSO, positive and negative controls was transferred to the assay plate by a pintool work station. The plates were incubated at 37 C for 40 hours. The fluorescence intensity were measured at 0h, 8h, 16h, 24h, 32h and 40h time points using ViewLux plate reader during compound treatment.
% is set by controls: 0 for no effect and ±100 for the full control effect.

| Structure (SMILES) | outcome | cytotoxicity |
| --- | --- | --- |
| CC(=O)/C=C/C1C(C)=CCC(C)C1(C)C (stereo not given) | inactive | – |
| NS(=O)(=O)c1cc2c(cc1Cl)CN(C1CCCCC1)C2=O | inactive | – |
| COC(=O)c1ccccc1C(=O)c1ccc(OCCN2CCCCC2)cc1 | inactive | – |
| C=C(C)C(=O)OCCOP(=O)(O)OCCOC(=O)C(=C)C | inactive | – |
| CCCCCOC(=O)CCC | inactive | – |
| OC[C@H](Cc1cccc(O)c1)[C@H](CO)Cc1cccc(O)c1 | inactive | – |
| CN1CCN(CC(=O)N2c3ccccc3C(=O)Nc3cccnc32)CC1 | – | -13.6% [at 6.97 µM] |
| C[Si](C)=O | – | -2.11% [at 6.97 µM] |
| FC(F)(F)c1ccccc1-n1ccnc1 | inactive | – |
| CC(C)C(=O)OCc1cccc(OC(=O)[C@@H]2N3C(=O)[C@@H](NC(=O)Cc4ccccc4)[C@H]3SC2(C)C)c1 | inactive | – |
| NS(=O)(=O)c1ccc(NC(=O)CCC(=O)O)cc1 | inactive | – |
| Brc1ccc(-c2ccccc2)cc1 | inactive | – |
| CCCCNc1ccc(C(=O)OCCN(C)C)cc1 | inactive | – |
| CCO[Si](CCCS)(OCC)OCC | inactive | – |
| CCN1CCc2nc(N)oc2CC1 | inactive | – |
| CC(C)=CCOC(=O)c1ccccc1 | inactive | – |
| COc1cc2c(cc1OC)C(=O)CC2 | inactive | – |
| O=C1CCCC(=O)O1 | inactive | – |
| CNC(=O)[C@H]1O[C@@H](n2cnc3c(NCc4cc(Cl)ccc4OCc4cc(C)no4)ncnc32)[C@H](O)[C@@H]1N | inactive | – |
| NNc1nnc(NN)c2ccccc12 | inactive | – |

| Structure (SMILES) | outcome | cytotoxicity |
| --- | --- | --- |
| O=C(OCC(COC(=O)c1cccnc1)(COC(=O)c1cccnc1)COC(=O)c1cccnc1)c1cccnc1 | inactive | – |
| CCCCCCCCCCl | inactive | – |
| CC(C)(C)c1n[nH]c(=S)n(N)c1=O | inactive | – |
| CCCCCCCCC1CCC(=O)O1 (stereo not given) | inactive | – |
| N[C@@H](COP(=O)(O)O)C(=O)O | – | 0.162% [at 15.8 µM] |
| CCOc1cc([N+](=O)[O-])c(OCC)cc1N1CCOCC1 | inactive | – |
| CC(C)=O | inactive | – |
| COc1ccc(C2CNC(=O)C2)cc1OC1CCCC1 (stereo not given) | inactive | – |
| CC1COc2ccccc2N1 (stereo not given) | inactive | – |
| c1ccc2c(c1)ccc1c3ccccc3ccc21 | inactive | – |
| COc1cc(C(=S)N2CCOCC2)cc(OC)c1OC | inactive | – |
| CC(C)(C)c1cc(CCC(=O)NN)cc(C(C)(C)C)c1O | inactive | – |
| CCOC(=O)c1ccc(OC(=O)CCCCCN=C(N)N)cc1 | inactive | – |
| CCCCCCCC/C=C\CCCCCCCC(=O)OCCCC | – | -2.01% [at 15.8 µM] |
| OCCC(F)(F)C(F)(F)C(F)(F)C(F)(F)C(F)(F)C(F)(F)C(F)(F)C(F)(F)F | inactive | – |
| C=C(C)C1CCC(C)(O)CC1 (stereo not given) | inactive | – |
| CCC(C)(CCC(C)C)C(=O)O (stereo not given) | inactive | – |
| CC(C)CC(C)CC(C)CC(C)COC(=O)c1ccccc1C(=O)OCC(C)CC(C)CC(C)CC(C)C (stereo not given) | inactive | – |
| COP(=O)(OC)OC(c1ccc(Cl)cc1)P(=O)(OC)OC (stereo not given) | inactive | – |
| COCCOCCOCCOCCOCCO | inactive | – |
